Common to all, as to conditions: mRNA level, 48 h; actives raise or lower the signal
Read-out in test [1]: Bcl-2 (BAX) gene, BAX (gene 581)
The experiment in a line: LTEA_HepaRG_BAX: Life Technologies and Expression Analysis (LTEA) Assay for Bcl-2 (BAX) gene using HepaRG (AID 2283470). The procedure, abridged: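 Gene expression measured by Fluidigm qRT-PCR with three housekeeping genes for normalisation. HepaRG cells, plated 48 h beforehand, treated 48 h at up to 100 uM (8-point, half-log) in 0.5% DMSO. Bidirectional fitting versus DMSO.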

Read-out in test [2]: adenosine kinase (ADK) gene, ADK (gene 132)
Kind of test: LTEA_HepaRG_ADK: Life Technologies and Expression Analysis (LTEA) Assay for adenosine kinase (ADK) gene using HepaRG (AID 2283471). The gist of the method: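 HepaRG (human liver), 48 h chemical exposure, 8-pt half-log series, top 100 uM, 0.5% DMSO vehicle. Readout: ADK mRNA by qRT-PCR vs housekeeping genes; bidirectional curve fit relative to DMSO baseline.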

Read-out in test [3]: Alpha-fetoprotein (AFP) gene, AFP (gene 174)
The experiment in a line: LTEA_HepaRG_AFP: Life Technologies and Expression Analysis (LTEA) Assay for Alpha-fetoprotein (AFP) gene using HepaRG (AID 2283472). The procedure, abridged: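 AFP transcript measured by TaqMan qRT-PCR with three housekeeping genes for normalization, after 48 h chemical treatment of HepaRG cells (top 100 uM, half-log steps, 0.5% DMSO). Gain or loss fitted against vehicle.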

Read-out in test [4]: Apolipoprotein A-V (APOA5) gene, APOA5 (gene 116519)
Kind of test: LTEA_HepaRG_APOA5: Life Technologies and Expression Analysis (LTEA) Assay for Apolipoprotein A-V (APOA5) gene using HepaRG (AID 2283474). The gist of the method: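 Readout is APOA5 transcript level by qRT-PCR on Fluidigm dynamic arrays, normalized to three housekeeping genes. HepaRG cultures received chemicals for 48 h at up to 100 uM (half-log steps, 0.5% DMSO), with gain or loss scored relative to DMSO.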

Read-out in test [5]: Apoptosis regulator Bcl-2 (Homo sapiens) (UniProt P10415)
Kind of test: LTEA_HepaRG_BCL2: Life Technologies and Expression Analysis (LTEA) Assay for Bcl-2 gene using HepaRG (AID 2283475). The procedure, abridged:
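qRT-PCR of BCL2 transcript, normalized to three housekeeping genes (ACTB, GAPDH, POLR2A), after 48 h chemical exposure of HepaRG cells; concentrations top 100 uM with half-log dilutions, 0.5% DMSO vehicle, duplicates; changes up or down fitted relative to vehicle.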

Read-out in test [6]: Bcl-2 (BID) gene, BID (gene 637)
Kind of test: LTEA_HepaRG_BID: Life Technologies and Expression Analysis (LTEA) Assay for Bcl-2 (BID) gene using HepaRG (AID 2283476). The procedure, abridged:
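Duplicate 48 h treatments of HepaRG cells in serum-free induction medium spanned 100 uM downward in half-log steps, 0.5% DMSO. Transcript change quantified by qRT-PCR against three housekeeping genes, fitted up or down versus DMSO.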

Read-out in a further test: Caspase-3 (Homo sapiens) (UniProt P42574)
Kind of test: LTEA_HepaRG_CASP3: Life Technologies and Expression Analysis (LTEA) Assay for cysteine-aspartic acid protease (CASP3) using HepaRG (AID 2283477). The gist of the method:
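Read-out is CASP3 mRNA level by TaqMan qRT-PCR in human HepaRG cells after 48 h chemical exposure. Eight half-log concentrations topping at 100 uM were tested in 0.5% DMSO; gain or loss was fitted relative to DMSO.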

Read-out in test [7]: Cytochrome P450 (CYP24A1), CYP24A1 (gene 1591)
The experiment in a line: LTEA_HepaRG_CYP24A1: Life Technologies and Expression Analysis (LTEA) Assay for Cytochrome P450 (CYP24A1) using HepaRG (AID 2283478). The procedure, abridged:
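HepaRG, 48 h chemical exposure, 8-pt half-log CRC from 100 uM, 0.5% DMSO vehicle, duplicates. Endpoint: CYP24A1 mRNA by Fluidigm TaqMan qRT-PCR, normalized ACTB/GAPDH/POLR2A; gain/loss fit vs DMSO.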

Read-out in test [8]: Cytochrome P450 (CYP1A2), CYP1A2 (gene 1544)
Kind of test: LTEA_HepaRG_CYP1A2: Life Technologies and Expression Analysis (LTEA) Assay for Cytochrome P450 (CYP1A2) using HepaRG (AID 2283479). The procedure, abridged:
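CYP1A2 transcript induction or loss, quantified by Fluidigm qRT-PCR against three housekeeping genes, was fitted bidirectionally against 0.5% DMSO controls. Human HepaRG cells received eight half-log concentrations from 100 uM over 48 h.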

Read-out in test [9]: cysteine-aspartic acid protease (CASP8), CASP8 (gene 841)
Kind of test: LTEA_HepaRG_CASP8: Life Technologies and Expression Analysis (LTEA) Assay for cysteine-aspartic acid protease (CASP8) using HepaRG (AID 2283480). The gist of the method:
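Concentration-response in duplicate up to 100 uM (half-log steps, 0.5% DMSO) on differentiated HepaRG cultures for 48 h. Expression change of CASP8 mRNA is determined by TaqMan qRT-PCR with housekeeping-gene normalization.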

Read-out in test [10]: Cytochrome P450 (CYP2B6), CYP2B6 (gene 1555)
The experiment in a line: LTEA_HepaRG_CYP2B6: Life Technologies and Expression Analysis (LTEA) Assay for Cytochrome P450 (CYP2B6) using HepaRG (AID 2283481). The procedure, abridged:
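HepaRG cells plated 48 h, switched to serum-free induction medium, then dosed 48 h (8 points, half-log from 100 uM, 0.5% DMSO). RNA isolated; CYP2B6 expression measured by qRT-PCR; gain or loss fitted relative to DMSO.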

Read-out in test [11]: Cytochrome P450 2C19 (Homo sapiens) (UniProt P33261)
The experiment in a line: LTEA_HepaRG_CYP2C19: Life Technologies and Expression Analysis (LTEA) Assay for CYP2C19 using HepaRG (AID 2283482). The gist of the method:
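Transcript levels of CYP2C19 were quantified by qRT-PCR after HepaRG cells were treated for 48 hours with test chemicals up to 100 uM (eight half-log concentrations, 0.5% DMSO vehicle). Gain or loss of signal was fitted relative to DMSO.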

Read-out in the next test: CYP2C8 (gene 1558)
The experiment in a line: LTEA_HepaRG_CYP2C8: Life Technologies and Expression Analysis (LTEA) Assay for CYP2C8 using HepaRG (AID 2283483). The gist of the method:
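This is a transcriptional endpoint in HepaRG cultures: 48 h exposure, highest concentration 100 uM. CYP2C8 mRNA is quantified by TaqMan qRT-PCR.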

Read-out in the next test: CYP2C9 (gene 1559)
The experiment in a line: LTEA_HepaRG_CYP2C9: Life Technologies and Expression Analysis (LTEA) Assay for CYP2C9 using HepaRG (AID 2283484). The procedure, abridged: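 Eight-point concentration-response (highest 100 uM, half-log dilutions) in HepaRG cells for 48 h; CYP2C9 expression by qRT-PCR normalized to ACTB, GAPDH, POLR2A. Bidirectional fit, DMSO baseline.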

Read-out in another test: CYP2E1 (gene 1571)
The experiment in a line: LTEA_HepaRG_CYP2E1: Life Technologies and Expression Analysis (LTEA) Assay for CYP2E1 using HepaRG (AID 2283485). The gist of the method:
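CYP2E1 transcript measured by Fluidigm qRT-PCR against three housekeeping genes in human HepaRG cells treated 48 h (top 100 uM, half-log steps, 0.5% DMSO vehicle). Gain or loss fitted relative to DMSO baseline.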

Read-out in another test: CYP4A11 (gene 1579)
Kind of test: LTEA_HepaRG_CYP4A11: Life Technologies and Expression Analysis (LTEA) Assay for CYP4A11 using HepaRG (AID 2283486). The gist of the method: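 HepaRG, 48 h chem exposure, 8 conc (100 uM top, half-log), 0.5% DMSO vehicle; qRT-PCR readout, housekeeping-gene normalized; bidirectional curve fit vs DMSO baseline.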

Read-out in test [12]: DNA damage-inducible transcript 3 (DDIT3), DDIT3 (gene 1649)
The experiment in a line: LTEA_HepaRG_DDIT3: Life Technologies and Expression Analysis (LTEA) Assay for DNA damage-inducible transcript 3 (DDIT3) using HepaRG (AID 2283488). The gist of the method:
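DDIT3 transcript was quantified by qRT-PCR with ACTB/GAPDH/POLR2A normalization after 48 h chemical treatment of differentiated HepaRG cells in 0.5% DMSO. Dosing was eight-point, half-log, top 100 uM, duplicate wells. Curves fitted bidirectionally versus DMSO.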

Read-out in test [13]: Pro-epidermal growth factor (Homo sapiens) (UniProt P01133)
Kind of test: LTEA_HepaRG_EGF: Life Technologies and Expression Analysis (LTEA) Assay for Epidermal growth factor (EGF) using HepaRG (AID 2283489). The procedure, abridged: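 HepaRG, 48 h dosing, 100 uM top, half-log x8, 0.5% DMSO. Readout: TaqMan qRT-PCR (Fluidigm array), housekeeping-normalized. Gain or loss of signal fit vs DMSO.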

Read-out in test [14]: Cytochrome P450 3A4 (Homo sapiens) (UniProt P08684)
The experiment in a line: LTEA_HepaRG_CYP3A4: Life Technologies and Expression Analysis (LTEA) Assay for CYP3A4 using HepaRG (AID 2283487). The procedure, abridged: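 CYP3A4 transcript measured by TaqMan qRT-PCR and normalized to three housekeeping genes after 48 h chemical exposure of human HepaRG cells. Top concentration 100 uM, half-log steps, 0.5% DMSO vehicle; gain or loss fitted against DMSO baseline.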

Structures are written as SMILES. The source made the active and inactive calls. Rule for the calls: active = hit-call score of the fitted dose curve at least 0.9, where 1 is the maximum; inactive = score below 0.9.

Sequence of Caspase-3 (Homo sapiens) (P42574 whole entry, looked up): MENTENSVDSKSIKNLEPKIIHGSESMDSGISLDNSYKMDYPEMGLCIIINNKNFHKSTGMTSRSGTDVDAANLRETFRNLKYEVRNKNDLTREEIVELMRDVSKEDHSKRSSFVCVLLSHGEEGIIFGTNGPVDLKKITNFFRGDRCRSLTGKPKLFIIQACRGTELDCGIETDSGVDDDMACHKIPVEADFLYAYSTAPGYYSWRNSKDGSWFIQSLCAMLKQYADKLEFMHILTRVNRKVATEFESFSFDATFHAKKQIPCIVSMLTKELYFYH
Sequence of Cytochrome P450 2C19 (Homo sapiens) (P33261 whole entry, looked up): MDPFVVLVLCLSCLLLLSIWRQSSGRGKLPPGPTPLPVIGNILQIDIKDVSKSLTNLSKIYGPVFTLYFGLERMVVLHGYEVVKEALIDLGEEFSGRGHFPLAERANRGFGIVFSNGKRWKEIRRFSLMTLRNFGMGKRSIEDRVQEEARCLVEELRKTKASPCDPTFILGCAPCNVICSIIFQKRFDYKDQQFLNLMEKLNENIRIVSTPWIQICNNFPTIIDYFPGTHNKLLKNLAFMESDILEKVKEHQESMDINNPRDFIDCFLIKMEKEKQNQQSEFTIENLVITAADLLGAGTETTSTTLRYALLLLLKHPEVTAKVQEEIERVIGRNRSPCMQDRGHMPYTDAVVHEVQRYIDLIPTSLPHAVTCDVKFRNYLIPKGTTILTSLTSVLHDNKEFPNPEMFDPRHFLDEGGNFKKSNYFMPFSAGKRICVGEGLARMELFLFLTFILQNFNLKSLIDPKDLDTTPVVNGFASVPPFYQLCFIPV
Sequence of Apoptosis regulator Bcl-2 (Homo sapiens) (P10415 whole entry, looked up): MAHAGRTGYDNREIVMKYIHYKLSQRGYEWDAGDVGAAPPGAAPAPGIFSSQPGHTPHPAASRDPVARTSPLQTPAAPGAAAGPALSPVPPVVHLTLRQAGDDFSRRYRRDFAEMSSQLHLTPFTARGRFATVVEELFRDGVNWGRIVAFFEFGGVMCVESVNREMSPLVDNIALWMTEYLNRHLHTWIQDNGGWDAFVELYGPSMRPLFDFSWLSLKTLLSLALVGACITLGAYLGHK
Sequence of Cytochrome P450 3A4 (Homo sapiens) (P08684 whole entry, looked up): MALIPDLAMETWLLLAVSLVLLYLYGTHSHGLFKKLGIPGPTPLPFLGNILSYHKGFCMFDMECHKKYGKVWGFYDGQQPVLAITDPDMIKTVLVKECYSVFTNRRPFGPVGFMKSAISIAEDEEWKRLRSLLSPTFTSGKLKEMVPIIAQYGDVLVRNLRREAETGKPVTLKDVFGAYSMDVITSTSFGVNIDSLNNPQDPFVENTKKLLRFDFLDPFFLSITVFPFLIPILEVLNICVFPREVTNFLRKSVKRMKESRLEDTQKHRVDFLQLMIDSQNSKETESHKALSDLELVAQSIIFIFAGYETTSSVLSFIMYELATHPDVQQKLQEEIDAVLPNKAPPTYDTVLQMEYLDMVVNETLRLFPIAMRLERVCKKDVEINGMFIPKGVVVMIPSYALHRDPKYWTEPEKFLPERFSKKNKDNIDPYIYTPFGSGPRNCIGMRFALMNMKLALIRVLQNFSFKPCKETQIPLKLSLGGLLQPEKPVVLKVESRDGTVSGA

In the case of `CC[C@H](NC(=O)c1cc(F)ccc1NS(=O)(=O)c1cccc2cccnc12)c1ccccc1`, the AC50 in test [1] was 9.47 µM (active); in test [3], 32.1 µM (active); in test [4], 60.5 µM (active); in test [8], 76 µM (active); in test [10], 88.2 µM (active); in [11] it was 0.972 µM (active). The AC50 is 78.5 µM (active) with CYP2C9 (gene 1559); 22.3 µM (active) with CYP2E1 (gene 1571); 22.4 µM (active) with CYP4A11 (gene 1579); 47.8 µM (active) in [12]; 11.5 µM (active) in test [13]. In addition, the outcome (in test [2]; in test [5]; in [6]; in the test with Caspase-3 (Homo sapiens); in [7]; in [9]) was inactive. Further, the molecule was classed as inactive with CYP2C8 (gene 1558).
Regarding `CO[C@H]1/C=C/O[C@@]2(C)Oc3c(C)c(O)c4c(O)c(c(/C=N/N5CCN(C)CC5)c(O)c4c3C2=O)NC(=O)/C(C)=C\C=C\[C@H](C)[C@H](O)[C@@H](C)[C@@H](O)[C@@H](C)[C@H](OC(C)=O)[C@@H]1C`, the result (in test [1]; in test [2]; in test [4]; in test [5]; in [6]; with Caspase-3 (Homo sapiens)) was inactive. In addition, the molecule was classed as inactive in test [7], in [9], in test [12] and in [13]. Also, the AC50 in test [3] is 13 µM (active); in [8], 0.563 µM (active); in test [10] it was 0.359 µM (active); in [11], 0.427 µM (active); in the test with CYP2C8 (gene 1558) it was 0.232 µM (active); in the test with CYP2E1 (gene 1571) it was 1.06 µM (active). Also, the AC50 with CYP4A11 (gene 1579) was 0.593 µM (active).
For the molecule `Cc1cn([C@H]2C[C@H](N=[N+]=[N-])[C@@H](CO)O2)c(=O)[nH]c1=O`, the molecule was called inactive in test [1], in test [2], in [3], in test [4], in test [5] and in test [6]. The result (in the test with Caspase-3 (Homo sapiens); in [8]; in test [9]; in test [10]; in [11]; with CYP2C8 (gene 1558)) was inactive. Also, the molecule was classed as inactive (in the test with CYP2C9 (gene 1559); in the test with CYP2E1 (gene 1571); with CYP4A11 (gene 1579); in [14]; in [12]; in test [13]).

The values above are taken from PubChem BioAssay (EPA / NIEHS).
